In the library only some 1.4% were active in any assay of this set; here they are far more common.
PINK1 expr mod = PINK1 expression modulation. PINK1 immunofluorescence, high-content cytometry, 24 h. Potency, µM (highest dose often 76.6 µM), most hits filed as activators. 410,000 tested, 0.2% active. AID 624263; active means well fitted activation curve with a large enough effect; inconclusive means small, poorly fitted or top-dose-only effect; cell line not stated here; further: nearly all actives have a fitted effect of over 65% in size
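A stable cell line was treated with compounds at 5 concentrations for 24 hours, with CCCP as control. PINK1 levels and mitochondrial localization were measured by immunofluorescence with mitochondrial, cell and nuclear markers after fixation, read by laser-scanning cytometry.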
p53 reactivator = re-activators of mutant p53; H1299 p53-A138V BP100-luciferase reporter, luminescence, 24 h; Potency, µM (highest dose often 92.2 µM), actives largely listed as activators; 320,000 tested, 0.063% active; AID 504706; further: nearly all actives have a fitted effect of over 45% in size
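H1299 (p53-null), stable ts p53-A138V + BP100-Luc; 1000 cells/well, Opti-MEM/10% FBS; cpd 4 pt, 1:5; 24 h, 37 deg C, 5% CO2; detection reagent 10 min RT; luminescence.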
Mm-Cpn inhibitor = inhibitors of Methanococcus maripaludis chaperonin TRiC (MmCpn). purified Mm-Cpn ATPase, ADP Transcreener TR-FRET. Potency, µM (series often up to 76.9 µM), most hits filed as inhibitors. 330,000 tested, 0.031% active; further: nearly all actives have a fitted effect of over 80% in size
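Quantitative HTS used 25 nM Mm-CPN and 10 uM ATP in magnesium/KCl Tris buffer, pH 7.4, with 1 mM DTT. Hydrolysis ran 30 min at 37°C; ADP was read by HTRF.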
12-LOX inh = blocks human arachidonate 12S-lipoxygenase | 580,000 tested, 1.1% active | purified 12hLO, xylenol orange hydroperoxide absorbance | Potency, µM (highest dose often 108 µM), usual class: inhibitors
Target sequence (P18054 whole entry, looked up): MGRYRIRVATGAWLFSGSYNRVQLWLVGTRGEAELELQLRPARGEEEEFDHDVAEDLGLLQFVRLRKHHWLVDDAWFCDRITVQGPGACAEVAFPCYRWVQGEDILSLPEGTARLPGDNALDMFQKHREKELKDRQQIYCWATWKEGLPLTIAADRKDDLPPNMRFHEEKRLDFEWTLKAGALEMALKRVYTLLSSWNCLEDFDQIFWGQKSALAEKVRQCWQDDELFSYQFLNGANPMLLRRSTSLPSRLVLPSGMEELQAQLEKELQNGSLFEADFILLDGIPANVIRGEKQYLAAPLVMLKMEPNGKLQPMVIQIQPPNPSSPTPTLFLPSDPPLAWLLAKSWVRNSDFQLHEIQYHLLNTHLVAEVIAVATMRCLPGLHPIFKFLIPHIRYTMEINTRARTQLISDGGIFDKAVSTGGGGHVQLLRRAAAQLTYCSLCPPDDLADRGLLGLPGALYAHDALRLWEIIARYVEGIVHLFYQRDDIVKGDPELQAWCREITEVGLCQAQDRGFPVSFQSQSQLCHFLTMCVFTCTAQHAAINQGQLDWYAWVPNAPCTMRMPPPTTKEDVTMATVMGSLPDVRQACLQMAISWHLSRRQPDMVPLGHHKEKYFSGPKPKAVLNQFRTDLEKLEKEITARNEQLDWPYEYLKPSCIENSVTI
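Purified human 12hLO at 150 nM in 25 mM Hepes, 0.01% Triton X-100, pH 7.0, preincubated 15 min at room temperature with compound. Reaction started with 40 uM arachidonic acid, 30 min at room temperature. Hydroperoxide measured by Fe-xylenol orange, 573/405 nm absorbance ratio.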
CCT chaperon mod = changes cytosolic chaperonin activity; activity change, % (no concentration beside the values), hits read low; purified chaperonin ATPase assay, HTRF ADP detection, 30 min; 360,000 tested, 0.3% active; in the data active means activity change below about -30%
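TRiC at 40 or 20 nM final (batch-dependent) in 30 mM Tris pH 7.4, 100 mM KCl, 5 mM MgCl2, 1 mM DTT, with compound at single 76 uM and 10 uM ATP, 30 min at 37 deg C. ADP detected by HTRF Transcreener, 665/615 ratio.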
ASM inhibitor = human S-ASM enzyme inhibition | P17405 | placental ASM, HMU-PC fluorogenic substrate, 60 min | Potency, µM (doses to about 57.5 µM), usual class: inhibitors | 340,000 tested, 0.006% active
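Fluorogenic HMU-PC substrate (9 uM final) is turned over by placental ASM in 60 min at 37 C after a 10 min compound preincubation. Reaction ended by alkaline stop (pH 10), with fluorescence read at 386/447 nm.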
Numbers stand for hits; i = inactive; ? = inconclusive; nt = no result given; ! = a repeat was not active. Unless noted, the call rests on the fitted dose curve; in most records, active means well fitted curve in the direction sought with a large enough effect; inconclusive means small, poorly fitted or top-dose-only effect, or another doubt; inactive means no such curve, though single readings can be large; an effect the other way counts as inactive or inconclusive.

SMILES | PINK1 expr mod | p53 reactivator | Mm-Cpn inhibitor | 12-LOX inh | CCT chaperon mod | ASM inhibitor
O=C(/C=C/c1ccccc1Br)c1ccc(O)c(CCCl)c1 | nt | nt | nt | 12.6µM | nt | nt
CCOC(=O)CNCCC(=O)c1ccc(Br)cc1 | i | i | i | 28µM | i | nt
COc1ccc(/C=C(/CC(=O)O)c2nc3ccccc3s2)cc1 | nt | nt | nt | 2.2µM | nt | nt
Cc1nccn1-c1ccc(C#N)cc1 | nt | nt | nt | i | nt | nt
COc1ccc(C2=CC3=C(Br)C(=O)C(C)(OC(=O)c4ccc(Cl)nc4)C(=O)C3=CO2)cc1 (centres undefined) | 14µM | i | i | nt | i | i
CN(C)c1nc(-c2ccccc2)ncc1S(=O)(=O)c1ccccc1 | i | i | i | i | -32.3 | i
CC(NCc1ccccc1C#N)c1ccccc1F (centres undefined) | nt | nt | nt | 40µM | nt | nt
O=C(Nc1cccc(C(F)(F)F)c1)C1CCCN1c1ncnc2ccccc12 (centres undefined) | nt | nt | nt | i | nt | nt
CC1CCCC(C)N1 (centres undefined) | nt | nt | nt | i | nt | nt
CCOc1ccccc1NC(=O)CNC(=O)CNC(=O)Cc1ccccc1 | i | i | i | i | i | i
COC(=O)c1ccc(NC(=O)COc2cc(C)c(Cl)c(C)c2)cc1 | nt | nt | nt | i | nt | nt
OCCOc1ccc(CNc2nc(-c3ccccc3)nc3ccccc23)cc1 | nt | nt | nt | i | nt | nt
CCOC(=O)C1=C(O)/C(=C/c2cn(CC(=O)NCC3CCCO3)c3ccccc23)SC1=Nc1ccc(C)cc1 (centres undefined) | 14µM | nt | nt | nt | i | i
O=C(c1cncc(Br)c1)N1CCN(c2ccc(N3CCOCC3)nn2)CC1 | i | i | i | ? | -37 | i
OC1CCN(Cc2nnc(-c3ccccc3Cl)o2)CC1 | nt | nt | nt | i | nt | nt
O=c1oc2c3c4c(cc2s1)CCCN4CCC3 | i | i | i | 18µM | i | i
N#Cc1nc(/C=C/c2ccc(F)cc2)oc1NCc1ccccc1 | nt | nt | nt | i | nt | nt
O=C1CCCN1CC(=O)N1CCCC(c2nc3ccccc3o2)C1 (centres undefined) | nt | nt | nt | i | nt | nt
O=[N+]([O-])c1cc(C(F)(F)F)ccc1NCCc1c[nH]c2ccccc12 | i | 39.8µM | i | i | i | nt
Cc1nc2ccc(Cl)cc2cc1C(=O)NCCOc1ccc(F)cc1 | nt | nt | nt | i | nt | nt
Brc1ccc(-c2csc(-c3c[nH]c4ccccc34)n2)cc1 | i | 45µM | ? | i | i | i
O=C(c1cnccn1)N1CC(=O)N2[C@@H](CO)[C@H](c3ccc(Br)cc3)[C@@H]2C1 | nt | nt | nt | 10µM | nt | nt
Cc1cccc(NNC(=O)C(=O)NNc2cccc(C)c2)c1 | i | i | i | 1.4µM | i | i
CSC1=N/C(=C\c2ccc(C)s2)C(=O)S1 | i | i | i | i | i | i
Oc1c(Br)cc(Br)cc1C=Nc1ccc(F)c(Cl)c1 | nt | nt | nt | 4.5µM | nt | nt
SMILES | PINK1 expr mod | p53 reactivator | Mm-Cpn inhibitor | 12-LOX inh | CCT chaperon mod | ASM inhibitor
CC(C)NC(=S)NC(c1ccccc1)(c1ccccc1)c1ccccc1 | ? | i | i | 39.8µM | i | i
Oc1c(Br)cc(Br)c(/C=N/n2c(-c3ccccc3)n[nH]c2=S)c1Br | i | i | i | 18µM | i | i
O=C1C2CC=C(Cl)CC2C(=O)N1CC1Cc2ccccc2CO1 (centres undefined) | i | i | i | nt | i | i
COc1ccccc1CNC(=O)c1scnc1C | nt | nt | nt | i | nt | nt
COc1ccc(C2C(C#N)=C(N)Oc3cc(C)n(Cc4ccc5c(c4)OCO5)c(=O)c32)cc1 (centres undefined) | nt | nt | nt | i | nt | nt
Cc1ccc2nc(-c3cccnc3SCC(=O)N3c4ccccc4CC3C)[nH]c2c1 (centres undefined) | i | ? | 50µM | i | i | i
O=C(NNC(=S)Nc1cccc(C(F)(F)F)c1)c1cccc(Cl)c1 | 16µM | i | i | ? | i | i
Cc1cc(C)c(S(=O)(=O)N2CCN(S(=O)(=O)N3CCC(C)CC3)CC2)c(C)c1 | i | i | i | i | -49 | i
CCC(CC)C(=O)Nc1c(C)cc(C)cc1C | nt | nt | nt | i | nt | nt
Cc1cc(C)cc(C2(CNC(=O)C3CC4(CCNCC4)CN3)CCCC2)c1 (centres undefined) | nt | nt | nt | i | nt | nt
CCN(C(=O)CSc1nc(-c2ccccc2)no1)c1cccc(C)c1 | 13µM | nt | nt | i | nt | nt
CN(C)c1ccc(C(N)=S)cc1 | nt | nt | nt | 16µM | nt | nt
Cc1cccc(NC(=O)NNS(=O)(=O)c2ccc(F)cc2)c1 | i | i | i | i | i | i
CCS(=O)(=O)N1CCCc2cc(C(=O)Nc3ccccc3C(=O)OC)ccc21 | nt | nt | nt | i | nt | nt
Cc1cn[nH]c1 | i | i | i | 3.4µM! | i | i
O=C(Nc1nc2ccccc2s1)c1ccccc1[N+](=O)[O-] | i | 28.2µM | i | i | i | i
FC(F)(F)c1cccc(/C=N/Nc2ccc(Cl)cc2)c1 | nt | nt | nt | 7.1µM | nt | nt
CCC(C)c1ccc(NC(=S)NCCn2cc(Cl)cn2)cc1 (centres undefined) | i | i | i | 35µM | -39 | i
O=C(Cc1ccccc1)NN1C(=O)/C(=C/c2ccc(C(=O)O)cc2)SC1=S | i | i | i | i | -35 | i
C=CCN(CC(F)(F)F)C(=O)c1ccc(NC(=O)NC(C)C)cc1 | nt | nt | nt | i | nt | nt
Cc1ccc2c(=O)c(CN3CCC(C)CC3)c(C)[nH]c2c1C | nt | nt | nt | i | nt | nt
COCCC(C)NC(=O)c1cc(=O)[nH]c2ccccc12 (centres undefined) | nt | nt | nt | i | nt | nt
COc1ccc(N2C(=O)C(C)CS2(=O)=O)cc1S(=O)(=O)N(C)CCc1ccncc1 (centres undefined) | nt | nt | nt | i | nt | nt
Cc1ccccc1S(=O)(=O)N1C(c2ccc(Cl)c(Cl)c2)CC=C(C(=O)O)C1c1cccc(Br)c1 (centres undefined) | nt | nt | nt | 50.1µM | nt | nt
Cc1ccc(S(=O)(=O)N/N=C/c2ccccc2O)cc1[N+](=O)[O-] | i | i | i | i | i | i
SMILES | PINK1 expr mod | p53 reactivator | Mm-Cpn inhibitor | 12-LOX inh | CCT chaperon mod | ASM inhibitor
Cc1ccc(S(=O)(=O)N2[C@@H]3CC[C@H]2CC(NC(=O)c2ccncc2)C3)c(C)c1 (some centres undefined) | nt | nt | nt | 18µM | nt | nt
CC1CCCCC1NC(=S)NC1CC(C)(C)NC(C)(C)C1 (centres undefined) | nt | nt | nt | i | nt | nt
CN1C(=O)C2(c3ccccc31)C1CCCC=C1C(C#N)=C(N)C2(C#N)C#N (centres undefined) | i | i | i | 45µM | i | i
O=C(O)CCN1C(=O)c2ccc(NC(=O)Cc3ccc(Cl)cc3)cc2C1=O | i | i | i | i | -32 | i
CC(=O)Nc1ccc(NS(=O)(=O)c2ccc3c(c2)oc(=O)n3C)cc1 | i | i | i | 8.9µM | i | i
CCN(CC)c1ccc(C(=C2C=CC(=[N+](CC)CC)C=C2)c2ccccc2)cc1 | i | nt | nt | 22µM | i | i
CC(=O)N(Cc1cc2cc(C)ccc2[nH]c1=O)CC(C)C | nt | nt | nt | i | nt | nt
COc1ccc(CNC(=O)C[C@H]2C[C@H](C(=O)N3CCOCC3)[C@@]3(CCC4CCCC4)c4[nH]c5cc(-c6ccco6)ccc5c4CCN3C2=O)cc1OC | i | i | i | 40µM | i | i

Compound activity as filed in PubChem.
